# Experimental data taken from PubChem BioAssay AID686979 (National Center for Advancing Translational Sciences (NCATS), 2013).
# Out of some 420,000 compounds screened, about 50,000 (12%) were called active. Where a call stands in place of a potency, no number is given. Roughly 26% stayed inconclusive and do not appear here. Calls come from the whole dose curve; as a rule, active = well fitted inhibition curve with a large enough effect; inconclusive = small, poorly fitted or top-dose-only effect; inactive = flat fitted curve, though single readings scatter. The sample as a whole holds a higher share of actives than the screen did.
# Assay: qHTS for Inhibitors of human tyrosyl-DNA phosphodiesterase 1 (TDP1): qHTS in cells in presence of CPT; note: nearly all actives have a fitted effect of over 55% in size
# Details: chicken DT40 Tdp1-/-;hTDP1 cells + 20 nM CPT, ATP luminescence, 48 h; series mostly up to 46.2 µM
# Outline: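 Cell growth measured by CellTiter-Glo luminescence after a minimum 48 h, 37 C compound exposure with 20 nM CPT in Tdp1-knockout DT40 cells stably expressing hTDP1, seeded 400/well; qHTS titration format.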
# Potency is the fitted concentration of half-maximal effect.
row,Compound,Potency
1,Cc1ccc(-n2ncc3c(=O)n(-c4ccc(C)c(C)c4)c(-c4ccco4)nc32)cc1,18.4 µM (active)
2,Nc1nc(SCC(=O)Nc2ccc(Cl)c([N+](=O)[O-])c2)n[nH]1,inactive
3,CC(C)Cn1cnc2c1c(=O)n(CC(=O)NN)c(=O)n2Cc1ccccc1,inactive
4,Cc1ccc(NC(=O)NC(=O)N(C2CCCCC2)S(=O)(=O)c2ccccc2)cc1,inactive
5,Cc1[nH]n(-c2cccc(Cl)c2)c(=O)c1-c1ccc(Cl)cc1,16.4 µM (active)
6,Cc1cccc(C(=O)Nc2ccc3c(c2)C(=O)N(CC(C)C)C3=O)c1,inactive
7,O=C(COc1ccc2c(C(F)(F)F)cc(=O)oc2c1)Nc1ccc2c(c1)OCCO2,inactive
8,CCOc1ccc(/C=N\NC(=O)c2c(C)nc3cc(C)ccn23)cc1,inactive
9,NS(=O)(=O)c1ccc(CNC(=O)c2cc(S(=O)(=O)N3CCOCC3)ccc2N2CCCC2)cc1,inactive
10,Oc1ccc(N2CCN(C(=S)NCc3ccccc3)CC2)cc1,11.6 µM (active)
11,COc1ccc(Cl)cc1-n1c(=S)sc2c(=O)n(-c3ccc(F)cc3)c(SCC(=O)O)nc21,inactive
12,COCCn1c(=O)c(CCc2ccccc2)nc2cnc(N3CCNCC3)nc21,inactive
13,CCOC(=O)Cc1cc(=O)[nH]c(/N=C(\N)Nc2ccc(OC)cc2)n1,inactive
14,Cc1c(C)n(Cc2ccc(Cl)cc2)c2ccc(C(=O)NCCCN3CCOCC3)cc12,23.1 µM (active)
15,CCc1nc2ccc(C(=O)N3CCN(S(=O)(=O)CC)CC3)cn2c1N(C=O)CCC(C)C,inactive
16,CCOc1ccccc1NC(=O)CCc1ccc(C)o1,inactive
17,CCCNC(=O)c1ccc(Cn2c(SCC(N)=O)nc3ccccc3c2=O)cc1,inactive
18,C[C@]12C=CC(=O)C=C1CC[C@@H]1[C@@H]2C(=O)C[C@@]2(C)[C@H]1CC[C@]2(O)C(=O)CO,inactive
19,Oc1ccc(/C=N/N(Cc2ccccc2)c2ccccc2)cc1,inactive
20,COc1cc2c(=O)c(S(=O)(=O)c3ccc(C(C)C)cc3)cn(Cc3ccccc3C)c2cc1OC,6.51 µM (active)
21,Cc1ccc(C(=O)Nc2c(C#N)c(C)c(C)n2Cc2ccccc2)cc1,25.9 µM (active)
22,CCn1c2ccccc2c2nnc(SCC(=O)O)nc21,inactive
23,COc1ccc(N2CC(C(=O)NCCS(=O)(=O)N3CCN(c4ccccc4)CC3)CC2=O)cc1 (configuration not stated),inactive
24,CCOc1ccc(-c2n[nH]c(C)c2-c2ccccn2)c(O)c1,inactive
25,Cc1nnc(-c2ccc(Oc3ccc(C)c(C)c3)c([N+](=O)[O-])c2)o1,16.4 µM (active)

row,Compound,Potency
1,Cc1cc(O)c(Sc2ccccc2)c(=O)o1,inactive
2,CCOC(=O)C1(C)NC(c2ccco2)C2C(=O)N(c3ccccc3)C(=O)C21 (configuration not stated),inactive
3,Nc1ccc(-c2nnc(-c3ccccc3)o2)cc1,inactive
4,COc1ccc(NC(=O)c2cccc3c2C(=O)N(CC2CCCO2)C3)cc1OC (configuration not stated),23.1 µM (active)
5,O=C(C(=O)N1CCN(c2ccccc2)CC1)c1ccc2c(c1)OCO2,inactive
6,CC1(Oc2ccccc2-c2ccno2)CCN(Cc2ccc(-c3ccccc3)o2)C1 (configuration not stated),25.9 µM (active)
7,CCn1nc(C)cc1C(=O)N1CCCC(C(=O)c2cccc(OC)c2)C1 (configuration not stated),inactive
8,COc1ccc(S(=O)(=O)N2CCN(CC(=O)N3c4ccccc4CC3C)CC2)cc1OC (configuration not stated),inactive
9,O=C(CCN1CCCCC1)Nc1ccc(F)c(F)c1,inactive
10,O=C1C(Cl)=C(N2CCOCC2)C(=O)N1c1ccccc1,inactive
11,CCCc1cc(C(=O)Nc2ccc(Cl)cn2)cs1,inactive
12,CCC1S/C(=N/N=C/c2ccco2)NC1=O (configuration not stated),inactive
13,Cc1ccc(CNC(=O)C2CCN(S(=O)(=O)c3ccc4nc5c(c(C(=O)O)c4c3)CC(C)CC5)CC2)cc1 (configuration not stated),inactive
14,COc1cc(S(=O)(=O)Nc2ncn[nH]2)ccc1Cl,inactive
15,Cc1cc(NC(=O)[C@H](C)NC(=O)c2ccco2)ccc1Br,inactive
16,COc1ccc(CCNC(=O)CSc2nnc(CNC(=O)c3cccs3)o2)cc1OC,inactive
17,COc1cccc(CNC(=O)c2nnn(CC(=O)Nc3cc(C)ccc3C)c2N)c1,inactive
18,Nc1cccc(CCc2nc3ccccc3[nH]2)c1,inactive
19,Cc1cc(C(=O)CSc2nc(N)cc(=O)[nH]2)c(C)n1-c1cccc(F)c1,7.31 µM (active)
20,CCOc1ccc(OCc2cccc(C(=O)N(CC)CC)c2)cc1,20.6 µM (active)
21,CC1(C)Cc2ccccc2-c2c[nH]c(=O)n21,inactive
22,CCOc1ccc(N/C=C/C(=O)c2ccccc2)cc1,inactive
23,CCOc1ccc2nc(Nc3nc4ccc(NC(C)=O)cc4s3)sc2c1,18.4 µM (active)
24,CC(C)c1ccc(CC(=O)N2CCC2(C)C(=O)NS(=O)(=O)c2ccc(C(C)(C)C)cc2)cc1 (configuration not stated),inactive
25,CCOC(=O)c1ccc(NC(=S)N2CCCC2)cc1,inactive

row,Compound,Potency
1,CC1(C)CC(=O)C=C(N2CCCC2)C1,inactive
2,CN(CC(=O)NCCc1ccc(S(N)(=O)=O)cc1)CC(=O)Nc1ccc(F)c(F)c1F,inactive
3,CCCn1c(=O)c2c(C(F)(F)F)cc(-c3cccs3)nc2n(CCC)c1=O,inactive
4,Oc1ccc(Br)cc1C1C=C(c2ccc3c(c2)OCO3)NC(c2ccc(Cl)cc2)N1 (configuration not stated),7.08 µM (active)
5,CCN(CC)C(=O)C1CCCN(Cc2cccc(Cl)c2)C1 (configuration not stated),inactive
6,Cc1cccc(N2CCN(C(=O)c3ccc4c(c3)CCN4S(=O)(=O)c3ccccc3)CC2)c1C,5.8 µM (active)
7,CN(CC(=O)NCc1ccc2c(c1)OCO2)CC(=O)Nc1ccc(F)c(F)c1F,inactive
8,Cc1cc(OCCN2CCCC2)cc(C(C)C)c1,inactive
9,COc1ccc(-c2nc3nc(C)cc(C)n3c2Nc2c(C)cccc2C)cc1,16.4 µM (active)
10,Cc1nc(N)c(Br)c(C)c1Br,inactive
11,COc1ccc(S(=O)(=O)N2CCN(CC(=O)NCC3(N4CCOCC4)CCCCC3)CC2)cc1,inactive
12,COCc1cc(=O)oc2cc(NS(=O)(=O)c3ccc(C)cc3)ccc12,inactive
13,O=C(Cc1ccc([N+](=O)[O-])cc1)N/N=C/c1ccco1,inactive
14,COc1cc(C(c2c(NC(=O)c3ccco3)sc(C)c2C)N2CCOCC2)cc(OC)c1OC (configuration not stated),23.1 µM (active)
15,Cc1ccc(CNC(=O)CCc2c(C)nc3c(c(C)nn3-c3ccccc3)c2C)cc1,inactive
16,COc1ccccc1CC(=O)Nc1ccc([N+](=O)[O-])cc1OC,inactive
17,Cc1cc(=O)n2nc(N3CCCC(C(=O)NCc4ccc(Cl)cc4)C3)sc2n1 (configuration not stated),inactive
18,COc1c(F)c(F)c(-c2csc(N)n2)c(F)c1F,inactive
19,NNC(=O)C1CC(O)CN1S(=O)(=O)c1ccc(Cl)cc1 (configuration not stated),inactive
20,c1ccc(-c2cn3cccnc3n2)cc1,inactive
21,COCCn1c(SCc2nc3cc(OC)c(OC)cc3c(=O)[nH]2)nnc1-c1ccncc1,inactive
22,O=C(COc1ccccc1O)NC1CCCC1,inactive
23,COc1ccc(-c2ccc3[nH]c4c(c3c2)CCN2C[C@H]3[C@H](C)ON(C)[C@H]3C[C@@H]42)cc1,20.6 µM (active)
24,COc1cccc(CNc2nccn(-c3ccc(OC)c(OC)c3)c2=O)c1,inactive
25,COc1ccc(S(=O)(=O)c2c[nH]c(=S)[nH]c2=O)cc1Cl,inactive

row,Compound,Potency
1,COCCNc1ncnc2c1ncn2[C@H]1CN(Cc2ccc(OC)cc2)C[C@@H](CO)O1,inactive
2,COc1ccccc1NC(=O)N(O)C1(C#N)CCCCC1,inactive
3,O=C(NCc1ccc2c(c1)OCO2)c1cc(F)c(F)cc1Cl,inactive
4,CN(C(=O)c1cccc(OC2CCN(S(=O)(=O)N(C)C)CC2)c1)C1CCOC1 (configuration not stated),inactive
5,Cc1cc(/C=C2\SC(=Nc3ccc(N4CCOCC4)cc3)N(C)C2=O)c(C)n1-c1cccnc1,inactive
6,O=C1C=C(c2cccc(Cl)c2)C[C@@H](c2ccc(F)cc2)C1,inactive
7,C=O,inactive
8,COc1cccc(C(O)c2nc3ccccc3n2C)c1 (configuration not stated),inactive
9,CCOC(=O)c1sc(NC(=O)C2CSC3(C)CCC(=O)N23)nc1C (configuration not stated),inactive
10,COc1cc([N+](=O)[O-])ccc1NC(=O)COC(=O)CCOc1ccc(C)cc1,6.51 µM (active)
11,O=C(NC1CCCCC1)c1ccc(Cn2c(SCc3ccccc3)nc3cccnc32)cc1,inactive
12,COc1ccc(C2Nc3ccccc3C(=O)N2c2ccc(F)cc2)cc1Cn1nnc2ccccc21 (configuration not stated),inactive
13,CN1CCN(C(=O)c2ccccc2NC(=O)COc2ccccc2Cl)CC1,inactive
14,CCOc1c2ccc(C(=O)NCc3ccc4c(c3)OCO4)cc2nn1C,inactive
15,Cc1cc(C(=O)OC(C)C(=O)NC2CCCCC2C)c(C)o1 (configuration not stated),inactive
16,CCCN(CCC)C(=S)Nc1cc(C(=O)OC)ccc1C(=O)OC,18.4 µM (active)
17,Fc1ccc(COc2ccc(-c3nnco3)cc2)cc1,inactive
18,CC1(C(=O)NCc2ccccc2)CN(S(C)(=O)=O)CC(=O)N1CC(F)(F)F (configuration not stated),inactive
19,Cc1ccsc1C(=O)NCCc1ccco1,inactive
20,CCC1(c2ccccc2)NC(=O)N(CC(=O)Nc2ccccc2C(=O)NC2CCCC2)C1=O (configuration not stated),inactive
21,O=c1c(F)cn(C2CCCO2)c(=O)n1Cc1ccccc1Cl (configuration not stated),inactive
22,CC1(C)CC2CC(C)(CN2c2ncnc3ccc(Br)cc23)C1 (configuration not stated),5.17 µM (active)
